In general, inhibition refers to the drop in the measured response relative to a control, in per cent.

Here are results for 15 compounds from ChEMBL document CHEMBL1961873, “Compounds: GSK PKIS; Assays: Nanosyn kinase panel” (2012).
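Also: reported values are mean percent inhibition of Lck.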

The assay deals with Tyrosine-protein kinase Lck (Homo sapiens) (UniProt P06239). The note with it: at 0.1 µM.
Chain of Tyrosine-protein kinase Lck (Homo sapiens) (P06239 2-509 limits assumed): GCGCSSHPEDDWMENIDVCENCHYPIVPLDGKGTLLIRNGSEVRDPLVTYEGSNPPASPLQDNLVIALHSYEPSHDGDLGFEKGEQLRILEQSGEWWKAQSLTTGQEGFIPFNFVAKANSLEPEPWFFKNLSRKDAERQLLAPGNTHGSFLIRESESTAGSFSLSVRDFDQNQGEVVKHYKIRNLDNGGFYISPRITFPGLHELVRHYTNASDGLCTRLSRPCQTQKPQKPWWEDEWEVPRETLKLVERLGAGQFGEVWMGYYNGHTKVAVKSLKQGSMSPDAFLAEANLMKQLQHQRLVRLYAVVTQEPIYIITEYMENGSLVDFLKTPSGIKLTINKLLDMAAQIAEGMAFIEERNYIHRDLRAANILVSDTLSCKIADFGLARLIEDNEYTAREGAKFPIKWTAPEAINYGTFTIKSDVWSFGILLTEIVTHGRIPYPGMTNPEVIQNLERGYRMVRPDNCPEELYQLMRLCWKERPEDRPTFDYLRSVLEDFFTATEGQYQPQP
In the case of `CCn1cc(-c2ccnc3[nH]ccc23)c(-c2cccc(NC(=O)Nc3ccc(OCc4ccccc4)cc3)c2)n1`, the inhibition came out at 2.58%.

Take `Cc1cccc(Nc2ncc(-c3ccccc3)o2)c1`: the inhibition was 3.23%.

With `Nc1nc(-c2ccc(F)cc2)c(-c2ccc3ncccc3n2)s1`, the inhibition came out at 9.43%.

`FC(F)(F)c1cccc(-c2nn3ncccc3c2-c2ccnc(Nc3ccc4c(c3)OCCO4)n2)c1`: the inhibition amounted to 9.37%.

In the case of `CNC(=O)c1cncc(/C=C/c2ccccc2Cl)c1`, the inhibition was 4.51%.

For `O=C(O[C@H]1CN[C@H](C#Cc2cc3ncnc(Nc4ccc(Cc5ccccc5)cc4)c3s2)C1)N1CCOCC1`, the inhibition worked out at 2.19%.

On to `COc1ccc(-c2nn3ncccc3c2-c2ccnc(Nc3ccc4c(c3)OCCO4)n2)cc1`, for which the inhibition amounted to 34.8%.

With `CCNC(=O)O[C@H]1CN[C@H](C#Cc2cc3ncnc(Nc4ccc(OCc5cccc(F)c5)c(Cl)c4)c3s2)C1`, the inhibition was 3.42%.

As to `COc1ccc(-c2oc3ncnc(N)c3c2-c2ccc(NC(=O)Nc3cc(C(F)(F)F)ccc3F)cc2)cc1`, the inhibition came to 21.1%.

Consider `CCn1c(-c2nonc2N)nc2cnc(Oc3cccc(NC(=O)c4ccc(N(C)C)cc4)c3)cc21`, for which the inhibition was -0.65%.

For the compound `CCn1c(-c2nonc2N)nc2c(C#CC(C)(C)O)nc(OC[C@H](N)c3ccccc3)cc21`, the inhibition is 2.85%.

Consider `Fc1ccc(-c2nn3ncccc3c2-c2ccnc(Nc3ccc4c(c3)OCCO4)n2)cc1`, for which the inhibition was 44.7%.

As to `COc1cccc(-c2c[nH]c3c(N/N=C/c4ccncc4)ncnc23)c1`, the inhibition was determined as 35.1%.

As for `O=C(Nc1n[nH]c2cc(-c3ccc(F)cc3)ccc12)C1CC1`, the inhibition worked out at 1.9%.

Regarding `Clc1ccc(-c2nn3ncccc3c2-c2ccnc(Nc3ccccc3)n2)cc1`, the inhibition was determined as 13.9%.
